From PubChem
Dicer inh: inhibitors of Dicer pre-microRNA processing, primary screen, biochemical, cat-ELCCA, chemiluminescence; cat-ELCCA pre-miR-21 Dicer processing; hits give high values; z-score at 25 µM; 47,000 tested, 6% active; AID 1347074, 2019; in the data active means z-score above about 3, passing the limit was not always enough;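 further: plate controls were vehicle for no effect and no enzyme for full effect; higher signal means more uncleaved substrate so more Dicer inhibition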
The depositor's hits bear a star. The sample as a whole holds a higher share of hits than the screen did.

SMILES	Dicer inh
O=C(CC1SC(=Nc2ccccc2)NC1=O)Nc1cc(Cl)ccc1Cl (stereo not given)	-0.38
Cc1ccc(S(=O)(=O)Nc2cc(S(=O)(=O)c3ccc(C)cc3)c(O)c3ncccc23)cc1	-1.26
Cc1ccc(S(=O)(=O)Nc2cc(C(C)C)c(O)c(Cl)c2C)cc1	3.18*
Cc1ccc(S(=O)(=O)c2nc(-c3ccccc3)oc2S(C)(=O)=O)cc1	-1.3
CCOC(=O)c1cnn(-c2ccccc2)c1NC(=O)CN1CCN(C)CC1	-1.19
N=c1scc(-c2ccc(Cl)cc2)n1-c1cc(Cl)ccc1Cl	0.56
N#CC(=C1SCCS1)c1ccc(Cl)cc1	4.68*
CCOc1ccc(S(=O)(=O)N(CC)CC)cc1-c1nc2c(C(C)(C)C)nn(C)c2c(=O)[nH]1	1.48
S=C(NNC(=S)NC1CC2CCC1C2)NC1CC2CCC1C2 (stereo not given)	1.91
Cn1c(-c2ccc3nc(-c4ccc(N)cc4)[nH]c3c2)nc2cc(N)ccc21	5.74*
CCC/S(=N\S(=O)(=O)c1ccc(C)cc1)c1ccccc1 (stereo not given)	-1
COC(=O)C1=C(C)NC2=C(C(=O)CCC2)C1c1ccc(Br)cc1 (stereo not given)	-0.9
O=C(Nc1ccc(OC(=O)N2CCOCC2)cc1)N1CCOCC1	-0.43
COC(=O)c1ccc2c(c1)N(C)S(=O)(=O)c1cnc(SC)nc1-2	-2.91
COc1ccc(O)c(C2=NN3C(C2)c2cccc(OC)c2OC3c2ccncc2)c1 (stereo not given)	6.23*
CCOC(=O)Nc1nc2ccc(OC)cc2s1	5.73
CCCOc1ccccc1C1C(C(=O)OCC)=C(C)NC2=C1C(=O)CC(C)(C)C2 (stereo not given)	-0.79
Nc1ccc(CCc2nc3ccccc3o2)cc1	6.61*
Cc1ccc(C)n1-c1ccc(Br)cc1C(=O)O	8.75
O=c1c2ccccc2nc(-c2ccccc2)n1OCc1c(Cl)cccc1Cl	-0.19
O=C(O)CSc1nnc2c(n1)[nH]c1ccccc12	-0.46
Cc1ccc(C)n1-c1sccc1C(=O)O	2.61
Cc1c(C(=O)OC(C)C)c2cc(NS(C)(=O)=O)ccc2n1S(C)(=O)=O	0
COc1ccc(-c2cc(OC(=O)c3cccs3)c3c(C)oc(C)c3c(=O)c2)cc1	4.31*
CN(NC1OC(=O)c2ccccc21)c1ccccc1[N+](=O)[O-] (stereo not given)	3.21*
SMILES	Dicer inh
COc1ccc(-c2c(C)nn3c2N=C(c2ccco2)CC3c2ccccc2)cc1 (stereo not given)	-0.13
Cc1nnc2c(N3CCOCC3)nc3ccccc3n12	-0.14
O=C1/C(=C/c2ccc(F)cc2)CN(Cc2ccccc2)C/C1=C\c1ccc(F)cc1	4.18*
Nc1ccc(-c2nc3cc(Cl)ccc3o2)cc1	3.19*
CC(C)N(C(=O)CSc1nc2ccccc2s1)c1ccccc1	-0.03
FC(F)(F)c1cc(Cl)c2nsnc2c1	4.46*
CCOc1ccc(C2Nn3c(C)nnc3SC2C(=O)NCC2CCCO2)cc1 (stereo not given)	3.44*
COc1cc2c(cc1OC)C1=C(C#N)CN(CCc3ccccc3)CN1CC2	1.05
N#Cc1c(NC(=O)c2ccc(Br)cc2)sc2c1CCCC2	-1.1
O=C1C2C3c4ccccc4C(C(=O)O)(c4ccccc43)C2C(=O)N1c1ccccc1 (stereo not given)	0.12
CCOC(CC(=O)NNC(=O)Nc1cccc(C(F)(F)F)c1)OCC	0.46
O=C(CSc1nc2ccccc2nc1N1CCOCC1)Nc1ccccc1F	1.72
COc1ccc2[nH]c(C)c(CN3CCN(C)CC3)c(=O)c2c1	1.84
Cc1c(O)nc(SCC(=O)N2CCc3ccccc32)n(-c2ccccc2)c1=O	0.01
Cn1c(-c2ccc(F)cc2)cnc1NCc1cccc(Br)c1	2.84
O=C(NCCSCc1ccc(Cl)cc1)C(Cl)Cl	-1.26
CC(C)NC(=O)C(=O)NCC1CCCO1 (stereo not given)	0.7
CSc1nnc(SCc2nc(-c3ccc(Cl)cc3)cs2)s1	-0.98
COc1ccc(OC)c(Sc2nc(C)c([N+](=O)[O-])c(C)c2C#N)c1	-10.5
CC(C)(CC(=O)O)Sc1ccc(Cl)cc1	-0.61
CC(=O)Nc1ccc(C(C)(C)C)cc1C#N	-0.68
CC(C)(C)OC(=O)N[C@@H](Cc1ccccc1)C(=O)OCc1ccc(CC(=O)O)cc1	0.83
O=C(CSc1nc2ccccc2nc1N1CCOCC1)NCc1ccco1	3.41*
FC(F)(F)c1ccc(NCn2nnc3ccccc32)cc1	-5.33
COc1ccc(-c2nnc(SCCC(=O)O)n2C)cc1	0.07
SMILES	Dicer inh
COC(=O)C1=C(C)NC2=C(C(=O)CC(c3ccc(F)cc3)C2)C1c1cn[nH]c1-c1ccc(F)cc1 (stereo not given)	0.92
O=C(CC1Sc2ccccc2NC1=O)Nc1ccccc1Cl (stereo not given)	2.05
O=C1CSC(=Nc2cccc(F)c2)N1Cc1ccccc1Cl	-0.35
CC(C)S(=O)(=O)c1csc(NC(=O)Nc2ccccc2Cl)c1	1.7
C/C(=N\Nc1c(Cl)cc(Cl)cc1Cl)c1ccc(C#CC(C)(C)O)s1	3.18*
CCCN1C(=O)C2(/C(=C(/O)c3ccc(OCC)cc3)C(=O)C(=O)N2CCOC)c2ccccc21 (stereo not given)	1.05
O=C(CCc1ccc(O)cc1)NNC(=S)Nc1ccc(F)cc1	0.28
Cc1[nH]c2ccccc2c1C(=O)CSc1nnc(-c2ccco2)n1-c1ccccc1	4.68*
CC1=NN(c2cccc(C(=O)O)c2)C(=O)C1	-3.57
O=c1c(Cc2ccc(Cl)cc2Cl)c(-c2ccccc2)sc2ccccc12	-2.34
O=C(O)c1ccc2c(=O)n3c4ccc(Cl)cc4nc3c3ccc(C(=O)O)c1c23	0.93
Cc1ccc(C2c3c(oc4ccc(F)cc4c3=O)C(=O)N2c2nc(C)c(C)s2)cc1 (stereo not given)	0.21
Cc1ccc(Nc2nc3ccccc3s2)c(C)c1	0.88
CN(C)c1ccc(-n2nnnc2SCc2cc(F)cc(F)c2)cc1	0.78
Cc1c(C#N)c(NC(=O)c2cc(Cl)cc(Cl)c2)n(CC2CC2)c1C	-0.62
CSc1ccc(CNc2ncc(-c3ccc(Br)cc3)n2C)cc1	2.74
Cc1ccc(C(=O)COC(=O)c2cccc(N3C(=O)c4c(C)nc5ccccc5c4C3=O)c2)cc1	0.43
CC1(C)Cc2[nH]c(=O)c(C#N)cc2CO1	1.35
Cn1nccc1NC(=O)c1ccccc1Cl	-0.77
c1ccc(-c2cn3c(n2)COc2ccccc2-3)cc1	-1.36
COC(=O)C1=C(C)Nc2[nH]c(=O)[nH]c(=O)c2C1c1ccc(Br)cc1 (stereo not given)	1.18
